Bioassay records deposited in PubChem BioAssay by Broad Institute.
Shown is part of a subset that was picked to be rich in hits.
ROS inducer: ROS inducers in U2OS cancer cells, primary screen, cell-based, H2DCF-DA fluorescence; U2OS ROS induction; ROS induction (% of piperlongumine), % at 10 µM; 46,000 compounds, 2% hits; AID 624156, 2012; in the data active = ROS induction above about 79%, passing the limit was not always enough;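 note: 0% = DMSO vehicle median and 100% = reference compound median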
* marks the source's active call; other numbers are inactive results.

SMILES	ROS inducer
COC(=O)CCCCCCC(=O)N/N=C/c1ccc(O)cc1	16
O=c1c(-c2c(O)cc(O)c3c(=O)cc(-c4ccc(O)cc4)oc23)c(-c2ccc(O)cc2)oc2cc(O)cc(O)c12	0
COc1ccc(S(=O)(=O)N(CCC(=O)O)Cc2ccco2)cc1OC	-13
O=C(COc1ccc2ccccc2c1)Nc1cccc(-c2nc3ncccc3o2)c1	27
O=c1oc2ccccc2cc1-c1cn2cc(Cc3ccccc3Cl)sc2n1	-12
C[C@H](CO)N1C[C@H](C)[C@H](CN(C)C(=O)Nc2ccccc2)Oc2ncc(C#Cc3cccc(F)c3)cc2C1=O	3
C=CCN(C(=O)CSc1nc2[nH]ncc2c(=O)n1-c1cccc2ccccc12)c1ccccc1	13
CC(C)NC(=O)N(C)C[C@@H]1OCCCC[C@@H](C)Oc2ccc(NS(=O)(=O)c3ccc(Cl)cc3)cc2C(=O)N([C@H](C)CO)C[C@@H]1C	11
CCOC(=O)c1c(O)c(O)c(C(=O)OCC)n1-c1ccc(OC)cc1	33
Cc1nnc(SCc2cc(=O)[nH]c(Nc3nc(C)c4ccccc4n3)n2)s1	-1
C[C@H]1CN([C@@H](C)CO)C(=O)Cc2cc(NS(=O)(=O)c3cn(C)cn3)ccc2O[C@H]1CN(C)S(=O)(=O)c1cn(C)cn1	-5
CC(=O)O[C@H]1[C@H](Oc2ccccc2COC(=O)C2(O)C=CCCC2=O)O[C@H](CO)[C@@H](O)[C@@H]1O (stereo not given in full)	-5
COC(=O)C(CC#Cc1ccc2c(c1)[C@]1(C(=O)N2)[C@H](c2ccccc2OCCO)N2[C@H](c3ccccc3)[C@H](c3ccccc3)OC(=O)[C@H]2[C@@H]1C(=O)Nc1nc2ccccc2s1)C(=O)OC	46
COc1ccc(-c2nc(-c3ccc(C)cc3C)cs2)cc1	-5
CC(C)(C)c1ccc(-c2nnc(-c3ccccc3NC(=O)/C=C\C(=O)O)o2)cc1	80*
C[C@@H]1CN([C@@H](C)CO)C(=O)c2cc(NC(=O)Cc3cn(C)c4ccccc34)ccc2O[C@H]1CN(C)Cc1ccc(Cl)c(Cl)c1	35
N#Cc1ccccc1Cn1cc(/C=C2\NC(=O)NC2=O)c2ccccc21	-5
CCOc1ccc(CNC(=O)c2cc(=O)[nH]c3ccccc23)cc1	-2
Cc1ccc(-n2c(=O)c(C#N)cc3c(=O)n4ccccc4nc32)cc1	-1
Cc1sc(NC(=O)c2ccccc2)c(C(=O)N2CCCCC2)c1C	68
CS/C(Nc1cccc(Cl)c1Cl)=C(/C#N)C(=O)c1cccs1	-12
COC(=O)c1cc(O)cc(OC)c1Oc1cc(C)cc(O)c1C(=O)O	15
CCc1cccc(C)c1NC(C)=O	-5
C=CCNC(=O)[C@H]1[C@@H]2C(=O)O[C@@H](c3ccccc3)[C@@H](c3ccccc3)N2[C@@H](c2ccc(O)cc2)[C@]12C(=O)N(C(=O)OCCOC)c1ccc(C#CCC(C(=O)OC)C(=O)OC)cc12	59
COc1ccc(-c2nnc(SCC(=O)c3cccc([N+](=O)[O-])c3)n2C)cc1	15
SMILES	ROS inducer
C[C@@H]1CN([C@H](C)CO)C(=O)c2cc(NC(=O)Nc3ccc(F)cc3)ccc2O[C@@H]1CN(C)C(=O)Nc1ccc2c(c1)OCO2	4
Cc1cc(S(=O)(=O)NCCN2CCOCC2)c(C)cc1Cl	-3
O=C(CSc1nnnn1-c1ccc(Cl)cc1)Nc1ccc(Cl)cc1Cl	-7
c1ccc(CCSc2nnc3sc4ccccc4n23)cc1	9
COCCOC(=O)N1C(=O)[C@@]2(c3ccccc31)[C@H](C(=O)N1CCc3cc(OC)c(OC)cc3C1)[C@H]1C(=O)O[C@H](c3ccccc3)[C@H](c3ccccc3)N1[C@@H]2c1ccccc1OCCO	121*
COc1ccc(-c2cc(C(=O)NC3CCCCC3C)c3ccccc3n2)cc1 (stereo not given)	0
O=C(c1ccc(COc2cc(Cl)ccc2Cl)o1)N1CCSCC1	0
Cc1cc(C(=O)Nc2cccc3c2O[C@@H](CN(C)Cc2ccc(-c4ccccc4)cc2)[C@H](C)CN([C@H](C)CO)C3=O)n(C)n1	78*
CC(=O)Nc1nonc1-c1nc2ccccc2n1Cc1ccccc1Br	12
COc1ccc(NC(=O)Nc2ccc3c(c2)C(=O)N([C@H](C)CO)C[C@H](C)[C@@H](CN(C)C(=O)C2CCCCC2)OCCCC[C@@H](C)O3)cc1	114*
Cc1ccc(OCCN2CCN(c3cc(C)c(C#N)c4nc5ccccc5n34)CC2)cc1	100*
C=C1C(=O)O[C@@H]2C[C@@]3(C)[C@@H](O)C[C@@H](O)C(=C)[C@@H]3C[C@H]12	32
CC(C)NC(=O)Nc1ccc2c(c1)CC(=O)N([C@@H](C)CO)C[C@H](C)[C@H](CN(C)Cc1ccncc1)O2	11
COc1ccc(NC(=O)N(C)C[C@@H]2Oc3ccc(NC(=O)C4CC4)cc3CC(=O)N([C@H](C)CO)C[C@H]2C)cc1	120*
COC(=O)CCCCCCC(=O)N/N=C/c1ccc(F)cc1	16
CCOC(=O)c1ccccc1NC(=O)Cn1c(-c2cccs2)noc1=O	-14
